The values that follow come from PubChem BioAssay AID2113 (National Center for Advancing Translational Sciences (NCATS), 2009).

Structures are written as SMILES. Records with an inconclusive call do not appear. A number with no mark means an inactive call. The source made the active and inactive calls. Calls come from the whole dose curve; as a rule, active = well fitted curve in either direction with a large enough effect; inconclusive = small, poorly fitted or top-dose-only effect; inactive = no such curve, though single readings can be large or run the other way.
Potency is the fitted concentration of half-maximal effect.

The target of the assay is Lysosomal alpha-glucosidase (Homo sapiens) (UniProt P10253). Briefly: Confirmation of Inhibitors and Activators of Human alpha-Glucosidase From Spleen Homogenate.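 For Potency: fluorescence of 4-methylumbelliferone released from a fluorogenic glucopyranoside substrate at pH 5.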 For activity change, both directions: 0% is about no effect. The settings on record: alpha-glucosidase enzyme activity; series mostly up to 60.5 µM; activity change, both directions: at the top concentration. In a few lines:
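Fluorogenic assay using human spleen homogenate (1 ug) as enzyme source with 1 mM 4-methylumbelliferyl-alpha-D-glucopyranoside, pH 5.0 citrate buffer, 40 min at 37 C. 4-MU read (Ex 365/Em 440) after NaOH/glycine stop; AC50 from Hill fits.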
As for `COC(=O)c1ccc(C(=O)OC)c(NC(=S)N2CCOCC2)c1`, the “activity change, both directions” value is 7.39% [at 31.5 µM]. Regarding `COc1ccc(N2CCN(S(=O)(=O)c3ccc4c(c3)CC(=O)N4)CC2)cc1`, the Potency was 18.8 µM [inhibitor] (active). Consider `COC(=O)c1ccc(CSc2cc(C)c3cccc(C)c3n2)o1`, for which the “activity change, both directions” value was 4.59% [at 31.5 µM].

As to `COc1ccc(/C=C\c2nccc3c2[nH]c2ccccc23)cc1`, the “activity change, both directions” value was 19.6%. Still for that read-out and setting: to `O=S(=O)(c1ccccc1)N1CCN(S(=O)(=O)c2ccccc2)CC1` belongs 4.23%; to `Cc1nnc(SCC(=O)Nc2ccc3c(c2)COC3=O)n1-c1ccccc1`, 1.17% [at 31.5 µM]; to `O=C(c1ccccc1)N1CCN(C(=O)c2ccccc2)CC1`, 0.493%. Consider `COc1cc(NC(=O)CN2CCN(c3ccccc3F)CC2)c(C)cc1[N+](=O)[O-]`, for which the “activity change, both directions” value was 7.53% [at 31.5 µM]. Same read-out and setting: to `O=S(=O)(c1ccc(-c2ccccc2)cc1)N1CCOCC1` belongs 3.01%. Consider `Cc1ccc(S(=O)(=O)N2CCOCC2)cc1C`, for which the “activity change, both directions” value was -0.759%. For the compound `COc1cccc2cc(-c3nc(-c4ccc(C)cc4)c(C)s3)c(=O)oc12`, the “activity change, both directions” value is 4.81%. Take `Cc1ccc(S(=O)(=O)NC(=O)NN2CCCCCC2)cc1`: the “activity change, both directions” value is 0.869%. `CCCN1CNc2c(c(=O)[nH]c(=S)n2CCc2ccccc2)C1`: the “activity change, both directions” value was 9.04% [at 31.5 µM].

Turning to `CC(C)CNc1c(N)n(CC(C)C)c(=O)[nH]c1=O`, the “activity change, both directions” value was 0.596% [at 31.5 µM]. `CCCN1CNc2c(c(=O)[nH]c(=S)n2CCc2cc(OC)cc(OC)c2)C1`: the Potency is 11.2 µM (active). `C=C(C)CC(NCc1ccco1)c1ccc(OC)cc1` (stereo not given): the “activity change, both directions” value was 4.39%. Turning to `O=Cc1ccc(N2CCN(S(=O)(=O)c3ccc4c(c3)CC(=O)N4)CC2)cc1`, the Potency was 4.61 µM [inhibitor] (active).

For the compound `Cc1cccn2c(=O)c(/C=C(\C#N)C(=O)NC3CCS(=O)(=O)C3)c(N3CCC(C)CC3)nc12` (stereo not given), the Potency was 11.2 µM (active). In the case of `N#C/C(=C\c1cc(O)c(O)c(O)c1)C(N)=O`, the “activity change, both directions” value is -2.14% [at 31.5 µM]. On to `N#Cc1ccc(N2CCN(S(=O)(=O)c3ccc4c(c3)CC(=O)N4)CC2)cc1`, for which the Potency is 1.16 µM [inhibitor] (active). Consider `COc1ccc(-c2nnc(NC(=O)CSc3ccc(Cl)cc3)s2)cc1`, for which the “activity change, both directions” value is -0.508%. The same measure, in the same setting: the value for `O=C(c1ccccc1)N1CCN(S(=O)(=O)c2ccccc2)CC1` was 1.54%.

In the case of `COc1ccc(CCn2c3c(c(=O)[nH]c2=S)CN(c2ccccc2)CN3)cc1OC`, the Potency is 8.91 µM (active). Consider `COc1ccc(OC)c(/C=C/C(=O)N(C)CC(=O)Nc2ccc(C)cc2)c1`, for which the “activity change, both directions” value is 6.32% [at 31.5 µM]. In the case of `COc1cc(C2c3cc4c(cc3C(OC3OC5COC(C)O[C@@H]5C(O)C3O)C3COC(=O)C23)OCO4)cc(OC)c1O` (stereo not given in full), the Potency is 25.1 µM (active). Turning to `CCCN1CNc2c(c(=O)[nH]c(=S)n2CCc2c(OC)cccc2OC)C1`, the “activity change, both directions” value is 7.74%. For `COc1ccc(C#Cc2cnc(Cl)c3cncnc23)cc1OC`, the “activity change, both directions” value is 2.33%. With `CNc1ncnc2c1ncn2[C@H]1C[C@H](OP(=O)(O)O)[C@@H](COP(=O)(O)O)O1`, the “activity change, both directions” value is 2.81% [at 286 µM]. In the case of `CCCC1(C)Nc2ccccc2-c2nc3ccccc3n21` (stereo not given), the “activity change, both directions” value was 19.2% [at 31.5 µM]. In the case of `N=c1sccn1CC(=O)Nc1cc(S(=O)(=O)N2CCCC2)ccc1Cl`, the “activity change, both directions” value was 2.92%.

Regarding `COCCNS(=O)(=O)c1ccc2c(c1)n(C)c(=O)n2C`, the “activity change, both directions” value was 3.34% [at 31.5 µM].

With `COc1ccc(/C=C/c2nnc(NC(=O)COc3ccc(Cl)cc3)s2)cc1`, the “activity change, both directions” value is -1.2%. `O=C(CCc1cccc(S(=O)(=O)N2CCOCC2)c1)NN=C1c2ccccc2-c2ccccc21`: the “activity change, both directions” value was -5.44%. On the same count and under the same terms, to `Cn1c(N)c(S(=O)(=O)c2ccc(Br)cc2)c2nc3ccccc3nc21` belongs 24% [at 31.5 µM]. On to `CCC(C)Nc1nc(-c2cccc(OC)c2O)nc2ccccc12` (stereo not given), for which the “activity change, both directions” value was 2.75%.
